Measured values published in PubChem BioAssay.
The source made the active and inactive calls.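 Rule for the calls: active = inhibition at or above 50% relative to wild type and mutant plate controls; inactive = inhibition below 50%.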

test: loss of swimming-algae plug formation – whole organism, Chlamydomonas reinhardtii, WT vs cilia-less mutant, absorbance, 96-well, primary screen (AID 463189); conditions: Chlamydomonas reinhardtii gravitaxis, OD600 absorbance, 2 days; at 10 µM; hits give high values;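 note: 0% = wild type cc124 cells in DMSO and 100% = ciliumless bld1 mutant cells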

Structure (SMILES)	inhibition
Cc1cc2c(c(=O)o1)C(Cc1ccccc1)C(C#N)=C(N)O2 (stereo unspecified)	9.12% (inactive)
COc1cc(NC(=O)NC(C)(C(F)(F)F)C(F)(F)F)cc(OC)c1OC	14.3% (inactive)
Cc1c(O)c(CN2CCCCC2)cc2c3c(c(=O)oc12)CCC3	1.32% (inactive)
CCOC(=O)c1[nH]c2ccc(Br)cc2c1NC(=O)CNC	-9.05% (inactive)
COc1ccc(CCn2c(=N)c(C(=O)NCc3ccco3)cc3c(=O)n4ccccc4nc32)cc1	-7.81% (inactive)
CN(C)/C=C1\N=C(c2ccc(Cl)cc2Cl)OC1=O	40.7% (inactive)
Cc1ccc(/C=N/n2nnnc2N)o1	5.51% (inactive)
COc1ccccc1N=Cc1nc(-c2ccccc2)oc1OC(C)=O	23% (inactive)
Cc1ccc2[nH]c3c(N4CCOCC4)ncnc3c2c1	-1.47% (inactive)
CC(=O)C1=C(O)C(=O)N(c2ccc(C(=O)O)cc2)C1c1ccccc1 (stereo unspecified)	-2.45% (inactive)
COc1ccccc1Nc1ncnc2c1cnn2-c1cccc(C)c1	4.11% (inactive)
